Active and inactive are the calls of the source. No stated cut-off is given here; in the data, active means nuclear beta-catenin stimulation mostly above about 4.2% (no sharp cut-off); inactive means mostly below about 10%.

A short description of the test: stimulators of nuclear beta-catenin in C2C12, primary screen, imaging, WNT3A-conditioned medium, mouse C2C12, NPC library (AID 1117326). Further: reference of the scale not given here. Particulars: at 10 µM, hits give high values.
Turning to `C[C@H](N)[C@H](O)c1cccc(O)c1`, the nuclear beta-catenin stimulation was -0.7% (inactive).
Next, `CN(Cc1cc(Br)cc(Br)c1N)C1CCCCC1`: -0.1% (inactive).
For `CC(=O)Nc1ccccc1`, the nuclear beta-catenin stimulation was 5.2% (inactive).
Next, `CC(=O)Nc1ccc(S(=O)(=O)Nc2ccc([N+](=O)[O-])cc2)cc1`: 1.1% (inactive); `CCCOc1ccc2nc(NC(=O)OC)[nH]c2c1`: 77% (active).
For the compound `CN(C)CCOC(=O)C(c1ccccc1)C1(O)CCCC1` (stereo not drawn), the nuclear beta-catenin stimulation is 0.3% (inactive).
As for `Cc1cc(O)cc(C)c1Cl`, the figure is -0.1% (inactive).
Next, `CCCCCCc1ccc(O)cc1O`: 7.5% (inactive).
In the case of `Nc1ncnc2nc[nH]c12`, the nuclear beta-catenin stimulation is -2.6% (inactive).
As for `CC(N)C(=O)OC(C)(C)Cc1ccc(Cl)cc1` (stereo not drawn), the figure is 8% (inactive); as for `COc1c2occc2c(OC)c2c(=O)cc(C)oc12`, 2.2% (inactive).
As for `CC1=C(C(=O)O)N2C(=O)[C@@H](NC(=O)[C@H](N)c3ccc(O)cc3)[C@H]2SC1`, the nuclear beta-catenin stimulation is 1.8% (inactive).
As for `COc1ccc(NS(=O)(=O)c2ccc(N)cc2)nn1`, the nuclear beta-catenin stimulation was -1.8% (inactive).
As for `NC[C@H]1O[C@H](O[C@H]2[C@H](O)[C@@H](O[C@H]3O[C@H](CO)[C@@H](O)[C@H](N)[C@H]3O)[C@H](N)C[C@@H]2N)[C@H](N)[C@@H](O)[C@@H]1O`, the figure is 0.8% (inactive); as for `CCCCc1nc(Cl)c(CO)n1Cc1ccc(-c2ccccc2-c2nn[nH]n2)cc1`, 2.6% (inactive).
Next, `CC(=O)Oc1cccc(O)c1`: 0.7% (inactive).
As for `COc1ccc(C(=O)c2ccccc2)c(O)c1`, the figure is 1.5% (inactive); as for `O=C(N[C@H](CO)[C@H](O)c1ccc([N+](=O)[O-])cc1)C(Cl)Cl`, -0.9% (inactive); as for `CCN(CC)CCOC(=O)C(c1ccccc1)C1CCCCC1` (stereo not drawn), 5% (inactive).
In the case of `Nc1c2ccccc2nc2ccccc12`, the nuclear beta-catenin stimulation was 21.1% (inactive).
Next, `Oc1c(Br)cc(Br)c2cccnc12`: 4.7% (inactive); `C[N+]12CCC(CC1)C(OC(=O)C(O)(c1ccccc1)c1ccccc1)C2` (stereo not drawn): 1.4% (inactive).
Next, `CC(=O)Nc1c(I)cc(I)c(C(=O)O)c1I`: -0.1% (inactive).
As for `Cc1c(NC(C)C)c(=O)n(-c2ccccc2)n1C`, the figure is 3.6% (inactive); as for `COc1ccc2cc3[n+](cc2c1OC)CCc1cc2c(cc1-3)OCO2`, 0.6% (inactive); as for `NC(N)=N/N=C/c1c(Cl)cccc1Cl`, -0.1% (inactive).
As for `CCN(CC)C(=O)c1cccc(C)c1`, the nuclear beta-catenin stimulation was 6.1% (inactive).
As to `CC(=O)OCC(COC(C)=O)OC(C)=O`, the nuclear beta-catenin stimulation was 0.2% (inactive).
As for `CC1(C)OC(=O)NC1=O`, the figure is 1.7% (inactive); as for `COc1cnc(NS(=O)(=O)c2ccc(N)cc2)nc1`, 0.2% (inactive); as for `CCCCC(CC)CN1CN(CC(CC)CCCC)CC(C)(N)C1` (stereo not drawn), -4.8% (inactive).
As for `Cc1[nH]c(C)c(Cl)c(=O)c1Cl`, the figure is 1.4% (inactive); as for `Cc1nnc(NS(=O)(=O)c2ccc(N)cc2)s1`, -0.1% (inactive); as for `Nc1ccc(C(=O)O)cc1`, -0.9% (inactive).
As to `Nc1nccs1`, the nuclear beta-catenin stimulation was -1.6% (inactive).
With `COc1ccc(-c2cc(C(F)F)nn2-c2ccc(S(N)(=O)=O)cc2)cc1F`, the nuclear beta-catenin stimulation is 4% (inactive).
For the compound `NC(=O)c1ccc([N+](=O)[O-])cc1Cl`, the nuclear beta-catenin stimulation is -0.6% (inactive).
As for `CCC(=O)O[C@H]1[C@H](O[C@@H]2[C@@H](C)[C@H](O[C@H]3C[C@@](C)(OC)[C@@H](O)[C@H](C)O3)[C@@H](C)C(=O)O[C@H](CC)[C@@](C)(O)[C@H](O)[C@@H](C)C(=O)[C@H](C)C[C@@]2(C)O)O[C@H](C)C[C@@H]1N(C)C`, the nuclear beta-catenin stimulation is 0.6% (inactive).

For the origin of these results see PubChem BioAssay.
